Laboratory results as given in PubChem BioAssay AID540325 (National Center for Advancing Translational Sciences (NCATS), 2011).
This is one part of the list. Activity calls are given as the source filed them.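 How the source made its calls: active means inhibition at 10 µM of 30% or more; inconclusive means no clear call, values can overlap the other calls; inactive means inhibition at 10 µM under 30%.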

These molecules were tested against DNA polymerase beta (Homo sapiens) (UniProt P06746) (assay: Inhibitors of DNA Polymerase Beta: Hit Validation in Radiolabeled Extension Assay). Conditions: radiolabeled primer extension gel assay, phosphorimager; at 10 µM; hits give high values.
Description: The base excision repair system in human cells is a target for therapeutic modulation of the response to irradiation treatment and DNA-damaging drugs. A key enzyme in this system is the bi-functional DNA polymerase known as DNA polymerase Beta (Pol Beta). […] Using an integrated approach involving discovery of small molecule probes for Pol Beta via HTS and medchem optimization in collaboration with the NIH Chemical Genomics Center, validation by crystallography and kinetics along with cell-based validation experiments, we will test the hypothesis that base excision repair can be strategically modulated in human cells by targeting Pol Beta. Thus, we anticipate the Pol Beta-specific probes emerging from this research will serve as starting points in the development of clinical agents for use in downregulation of DNA base excision repair during therapeutic interventions against cancer. This assay is an orthogonal follow-up assay that looks at radiolabeled primer extension and was carried out by the assay provider. NIH Chemical Genomics Center [NCGC] NIH Molecular Libraries Probe Centers Network [MLPCN] […]
A primer oligonucleotide is 5'-32P end-labeled using T4 polynucleotide kinase and 32P-[ATP]. […] Percent extension of substrate to product is measured using standard, quantitative phosphoimager analysis.

Row | SMILES | inhibition
1 | O=C(Nc1ccc(S(=O)(=O)Nc2nccs2)cc1)c1cc(-c2ccncc2)nc2ccccc12 | 96.4% (active)
